Measurements as given in PubChem BioAssay (EPA / NIEHS).
Results filed as inconclusive are left out. Calls of active or inactive are those of the source. The calls were made as follows: active = hit-call score of the fitted dose curve at least 0.9, where 1 is the maximum; inconclusive = response in the unintended direction; inactive = score below 0.9.

target: human Vitamin D Receptor (VDR), VDR (gene 7421) (UniProt P11473); experiment: ATG_VDR_TRANS: Attagene TRANS-FACTORIAL HepG2 Assay for human Vitamin D Receptor (VDR) (AID 2283022)
Sequence (P11473 whole entry, looked up, the tested form may be a part): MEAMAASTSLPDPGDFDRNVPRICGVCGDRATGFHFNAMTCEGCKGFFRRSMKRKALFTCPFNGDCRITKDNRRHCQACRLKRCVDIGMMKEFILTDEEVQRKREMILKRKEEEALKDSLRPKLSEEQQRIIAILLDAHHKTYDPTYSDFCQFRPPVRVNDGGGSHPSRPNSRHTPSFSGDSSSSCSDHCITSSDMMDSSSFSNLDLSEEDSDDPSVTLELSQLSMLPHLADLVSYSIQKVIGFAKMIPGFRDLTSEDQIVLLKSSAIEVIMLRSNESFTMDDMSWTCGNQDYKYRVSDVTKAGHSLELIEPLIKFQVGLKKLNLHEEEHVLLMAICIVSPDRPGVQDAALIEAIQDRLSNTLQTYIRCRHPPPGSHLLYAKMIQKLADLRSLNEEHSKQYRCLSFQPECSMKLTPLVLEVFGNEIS
Method in brief: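 HepG2 cells were transiently transfected with multiple GAL4-UAS reporter units, so signal reflects exogenous chimeric receptor-Gal4 activity. After 24 h compound exposure, reporter mRNA was measured by RT-PCR, fluorescent labelling and capillary electrophoresis, fitted for gain of signal versus DMSO.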

Compound | outcome | AC50
CC(C)c1ccc2cc(C(C)C)ccc2c1 | inactive | –
O=Cc1ccc(CO)o1 | inactive | –
c1ccc(CNCc2ccccc2)cc1 | inactive | –
C[Si](C)(CCCN)O[Si](C)(C)CCCN | inactive | –
O=C(O)c1cc2ccccc2nc1C(=O)O | inactive | –
COC(=O)/C=C/C(C)=C\C=C\C(C)=C\C=C\C=C(C)\C=C\C=C(C)\C=C\C(=O)O | inactive | –
CC(=O)C=CC1C(C)=CCC(C)C1(C)C (centres undefined) | inactive | –
CC(=O)Nc1ccc2c(c1)Cc1cc(NC(C)=O)ccc1-2 | inactive | –
CCN(Cc1cccc(S(=O)(=O)O)c1)c1ccc(C(=C2C=CC(=[N+](CC)Cc3cccc(S(=O)(=O)[O-])c3)C=C2)c2ccccc2)cc1 | inactive | –
CC(C)c1ccc2c(c1)CC[C@H]1[C@](C)(CN)CCC[C@]21C | inactive | –
CC1(C)O[C@@H]2C[C@H]3[C@@H]4C[C@H](F)C5=CC(=O)C=C[C@]5(C)[C@@]4(F)[C@@H](O)C[C@]3(C)[C@]2(C(=O)CO)O1 | inactive | –
CCc1ccc2c(c1)C(=O)c1ccccc1C2=O | inactive | –
Cc1ccc(C2OC[C@@H]3OC(c4ccc(C)cc4)O[C@H]([C@H](O)CO)[C@@H]3O2)cc1 (some centres undefined) | inactive | –
C1=Cc2ccccc2C1 | inactive | –
CC/C=C\C/C=C\C/C=C\CCCCCCCC(=O)O | inactive | –
CN(C)c1ccc(C(=N)c2ccc(N(C)C)cc2)cc1 | – | 156 µM (active)
CC=C1CC2C=CC1C2 (centres undefined) | inactive | –

Compound | outcome | AC50
CCCNC(=O)NS(=O)(=O)c1ccc(Cl)cc1 | inactive | –
CN(C)CCCN(C)C | inactive | –
COC(=O)c1c(C)cc(O)c(C)c1O | inactive | –
C=CC(C)(C)C | inactive | –
Cc1cc(C)c(C(=O)O)c(C)c1 | inactive | –
O=[N+]([O-])C1(Br)COCOC1 | inactive | –
CCOC(=O)N1CCC(=C2c3ccc(Cl)cc3CCc3cccnc32)CC1 | inactive | –
O=C(Oc1ccccc1)c1ccc2ccccc2c1O | inactive | –
CC(C)C1=CC2=CC[C@@H]3[C@](C)(CCC[C@@]3(C)C(=O)O)[C@H]2CC1 | inactive | –
Cc1cccc(C(=O)O)c1 | inactive | –
COc1ccc(C(Cl)=C(c2ccc(OC)cc2)c2ccc(OC)cc2)cc1 | inactive | –
O=C1OC(=O)c2cc(Oc3ccc4c(c3)C(=O)OC4=O)ccc21 | inactive | –
CCCCCCCCCCCCCOP(=O)(O)O | inactive | –
CCCCCc1ccc(Cl)cc1 | inactive | –
ON(Cc1ccccc1)Cc1ccccc1 | inactive | –
Cn1c(=O)[nH]c2ncn(C)c2c1=O | inactive | –
C=C[Si](C)(C)O[Si](C)(C)C=C | inactive | –
